Assay outcomes (PubChem)
EphB4 antag – blocks human EphB4 binding to ephrin-B2 | P54760 | inhibition, % at 7 µM | EphB4 LBD / TNYL-RAW-Alexa532 peptide, fluorescence polarization | 0.15% of 97,000 active;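 active = inhibition above the screen-wide mean inhibition plus 3 SD, cut at about 15% in these data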;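 note: 0% = DMSO wells and 100% = excess unlabeled TNYL-RAW peptide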
CYP2C19 act – increases human CYP2C19 enzyme activity; P33261; recombinant CYP2C19, luciferin-H EGE luminescence; active compounds read high; 0 = fully inhibited enzyme, 1 = untreated enzyme; activation factor at 5 µM; 96,000 tested, under 10 active; AID 1025;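 active = activation factor of at least 2 at 5 µM in the primary screen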;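 note: 0 = wells with 2.5 mM tranylcypromine and 1 = vehicle-only wells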
Target sequence (P33261 whole entry, looked up): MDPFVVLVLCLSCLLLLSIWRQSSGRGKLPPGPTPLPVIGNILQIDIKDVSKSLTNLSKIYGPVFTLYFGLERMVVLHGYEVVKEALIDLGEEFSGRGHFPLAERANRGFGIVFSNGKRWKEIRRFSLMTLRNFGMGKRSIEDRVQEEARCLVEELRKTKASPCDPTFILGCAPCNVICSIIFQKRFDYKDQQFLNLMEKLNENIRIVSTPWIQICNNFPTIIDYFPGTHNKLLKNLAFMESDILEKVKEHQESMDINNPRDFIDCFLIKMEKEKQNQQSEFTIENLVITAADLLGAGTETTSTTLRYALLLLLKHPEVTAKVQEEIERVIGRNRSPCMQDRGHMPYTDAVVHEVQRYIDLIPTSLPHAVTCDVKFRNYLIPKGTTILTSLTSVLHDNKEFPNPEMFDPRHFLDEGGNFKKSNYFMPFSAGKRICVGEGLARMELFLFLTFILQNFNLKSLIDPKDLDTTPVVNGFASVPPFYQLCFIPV
CYP2C9 activ – CYP2C9 (human) activation | 1.4% of 96,000 active | activation factor at 5 µM | recombinant CYP2C9, luciferin-H conversion, luminescence; active compounds read high; factor 1 = untreated enzyme, 0 = blocked | P11712;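 active = activation factor of 2 or more for CYP2C9 at a 5 µM dose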;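 note: 0 = sulfaphenazole-blocked wells and 1 = vehicle-only wells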
CYP2C9 inhib – human CYP2C9 inhibition; P11712; CYP2C9 Supersomes, luciferin-H conversion, luminescence; inhibition, % at 5 µM; 20% of 96,000 active; AID 777;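 active = blocking of liver enzyme CYP2C9 beyond about 50% at 5 µM, limit read from the data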
CYP2C19 inhib – inhibitors of human CYP2C19; P33261; 21% of 96,000 active; CYP2C19 Supersomes, luciferin-H EGE luminescence, 30 min; inhibition, % at 5 µM;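 active = CYP2C19 inhibition above a set limit at 5 µM in the primary screen, cut at about 50% in these data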;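 note: plate controls were negative control wells for no effect and 2.5 mM tranylcypromine positive control for full effect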
* hit, by the source's call; . = no result shown. Compounds with a hit are over-represented: about 27% of the library has one in this group of screens.

SMILES	EphB4 antag	CYP2C19 act	CYP2C9 activ	CYP2C9 inhib	CYP2C19 inhib
CCCCn1c(SCC(=O)NCc2ccco2)nc2ccc(N3CCOCC3)cc2c1=O	.	0.8	0.4	60*	22
CCCCNC(=O)CS(=O)Cc1nc(-c2cccc(C)c2)oc1C (stereo not drawn)	-7	1	0.8	24	-3
CCCCOC(=O)Cn1c(=O)oc2ccc(C)cc21	-1	0.7	2.2*	-123	26
N#Cc1ccccc1NC(=O)CC1CCCCC1	2	0.4	1	0	58*
COc1ccccc1OCCCCCc1c(C)n[nH]c1C	-6	0.5	0.9	13	54*
COC(=O)c1ccccc1NC(=O)CN1CCC(C(=O)c2ccc3c(c2)OCCO3)CC1	-2	0.2	0.2	78*	81*
Cc1ccc(C(C)NC(=O)c2ccco2)cc1C (stereo not drawn)	.	0.5	2.2*	-120	48
Clc1cccc(NCc2nnc(SCc3ccccc3Cl)o2)c1	5	0.9	0.7	29	14
COc1ccccc1NC(=O)c1ccccc1SC	-2	1	3.8*	-284	5
CCOc1ccc(N2C(=O)CC(N3CCN(C(=O)CN4CCCC4)CC3)C2=O)cc1 (stereo not drawn)	5	1	1	-4	1
O=c1[nH]c(CN(CCO)CCO)nc2c1C1(CCCCC1)Cc1ccccc1-2	-6	1	0.9	14	4
O=C(NCc1ccccc1)c1n[nH]nc1-c1ccccc1O	.	0.3	0.5	52*	73*
CC1CCN(C(=O)c2ccc(-n3cnnn3)cc2)CC1	5	.	.	.	.
O=C(O)CCc1ccc(-c2ccc(Br)cc2)o1	-5	1	0.8	15	-4
CCOC(=O)c1cnc2ccc(C(=O)OC)cc2c1Nc1ccc2c(c1)OCCO2	-2	0.7	0.5	54*	27
O=C(NCc1cccs1)C1CCN(S(=O)(=O)c2cccc3cccnc23)CC1	.	0.5	1.8	-77	54*
COc1ccc(Nc2nc3c(c(=O)n(C)c(=O)n3C)n2CCO)cc1	.	1	0.4	59*	3
Cc1cc2c(cc(C(=O)NCc3cccnc3)n2Cc2ccc(Cl)cc2)o1	.	0.1	0.1	91*	91*
CCOc1ccc(S(=O)(=O)Nc2ccccn2)c2ccccc12	1	0.8	0.8	17	19
CC1SC(=NC(=O)C(C)N2C(=O)c3ccccc3C2=O)NC1=O (stereo not drawn)	-5	.	.	.	.
COC(=O)c1cc2c(cc1NC(=O)CSCCc1ccccn1)OCO2	.	0.7	0.6	39	29
COc1ccc(CN(C(=O)c2oc3ccccc3c2C)C2CCS(=O)(=O)C2)cc1 (stereo not drawn)	-7	0.6	0.7	33	40
COc1cccc(NC(=O)COc2ncnc3sc(C)c(C)c23)c1	0	1	1	2	0
N#Cc1ccccc1Cn1c(=O)n(C2CCCC2)c(=O)c2ccccc21	4	0.1	0	96*	86*
CCOC(=O)CCCCC(=O)c1[nH]c(=O)[nH]c1CSc1nc(-c2ccccc2)c(C#N)c(=O)[nH]1	-1	0.5	0.1	86*	46
SMILES	EphB4 antag	CYP2C19 act	CYP2C9 activ	CYP2C9 inhib	CYP2C19 inhib
Nc1nnc(COc2ccc(Br)cc2Br)s1	3	0.3	0.9	6	71*
C=CCNC(=O)c1nn2cccnc2c1Cl	-1	1.1	1.2	-19	-7
CCCOc1ccc(CSc2nc3ccccc3[nH]2)cc1	10	0.6	0.1	90*	39
Cc1sc(NC(=O)c2ccco2)c(CN2CCCCC2)c1C	.	1	0.9	11	2
CN(CCOC(=O)c1cccc(Br)c1)C(C)(C)C	1	0.8	0.4	60*	25
CCO/C=N/c1c(C#N)c(CC#N)nn1-c1ccccc1	2	1.1	1	-2	-9
C=CCOC(=O)c1ccc(-n2cncn2)nc1	-5	0.2	0.7	31	80*
CC1CCCCN1c1nnc(NC(=O)Cn2c(=O)oc3ccccc32)s1 (stereo not drawn)	-6	1.1	0.4	57*	-7
O=C(Nc1ccc(F)cc1)N1CCN(c2ccc3nnc(-c4ccc(F)cc4)n3n2)CC1	-2	0.5	0.4	55*	50*
Cc1onc(-c2ccccc2)c1C(=O)N/N=C(\N)COc1ccc(Cl)cc1	-2	0.3	0.3	74*	69*
CCOC(=O)c1sc(N)c(C(=O)OCC)c1COC(=O)C1CC(=O)N(Cc2ccco2)C1 (stereo not drawn)	-4	0.1	0	98*	91*
CCCCSc1nc2c(=O)[nH][nH]c(=O)c2n1Cc1ccccc1	-7	.	.	.	.
CCOc1ccc(N2C(=O)CS/C2=C(\C(Cl)=C(Cl)Cl)[N+](=O)[O-])cc1	1	0.6	0.5	55*	38
CC1OC(Nc2cccc3ccccc23)C(O)C(O)C1O (stereo not drawn)	9	1	1	4	-3
C=CCOc1c(CNc2ncn[nH]2)cccc1OC	-5	0.9	1	5	12
COc1ccc(CNC(=O)c2cnc3scc(C)n3c2=O)cc1	.	0.5	1	3	50
COc1ccc(NC(=O)CSc2nnc(N)s2)cc1	6	1	0.9	10	1
O=C(CSCc1cccc(CSCC(=O)Nc2ccccc2)n1)Nc1ccccc1	-3	0.5	0.4	65*	53*
CCCn1c(=S)[nH]c2cc(C(=O)N3CCN(c4ccccc4OC)CC3)ccc2c1=O	4	.	.	.	.
CCOC(=O)c1ccc(NS(C)(=O)=O)cc1	1	0.9	0.9	6	12
Fc1ccc(-c2nnc3ccc(N4CCc5ccccc5C4)nn23)cc1	-2	0.4	0.1	86*	57*
O=C1CC(c2nc3ccccc3[nH]2)CN1Cc1ccccc1 (stereo not drawn)	2	0.6	1	-4	38
COc1ccc(/C=N/Nc2nccnc2Cl)cc1	5	0.2	0.6	37	77*
CCOc1cc(C=O)ccc1OCCCN1C(=O)NC(C)(C)C1=O	5	0.3	0.7	31	68*
COC(=O)c1cc(OC)c(OC)cc1NC(=O)c1c(-c2ccccc2)noc1C	4	0.4	0.2	75*	56*
SMILES	EphB4 antag	CYP2C19 act	CYP2C9 activ	CYP2C9 inhib	CYP2C19 inhib
O=C(CN1CCN(CC(=O)c2ccc(F)cc2)CC1)Nc1ccccc1Cl	-6	0.7	0.8	25	26
O=C1CCC(=O)N1OCCCOc1ccc(Br)cc1Cl	8	.	.	.	.
CCCOc1ccc(C2C(C(=O)c3ccc(C)o3)=C(O)C(=O)N2Cc2cccnc2)cc1 (stereo not drawn)	4	1.1	0.4	59*	-10
Cc1ccc(S(=O)(=O)Nc2nc3ccccc3nc2NCc2ccco2)cc1	3	0.8	0	99*	19
O=C(NCCc1ccc(Cl)cc1)C1CCC(=O)N1Cc1ccccc1Cl (stereo not drawn)	1	0.6	0.6	44	36
CCc1cccc(NC(=O)Cn2cc3c(n2)CCCC3)c1	-2	.	.	.	.
Cc1ccc(NC2=C(N3CCCCC3)C(=O)c3ccccc3C2=O)cc1	9	0.6	0.7	28	43
